About 13,000 (27%) of roughly 48,000 compounds showed an effect of 50% or more. Some of the results follow.

The test system of the experiment is Wolbachia pipientis. Briefly: Anti-Wolbachia Cell-Based Screen. The arrangement: scale not given: in the data most compounds retested in dose-response had high values. The experiment is classed as functional. Particulars: 5 µM.
`O=C(O)C(F)(F)F.O=C(c1cscn1)N1C[C@H]2CCCC(OCc3cccnc3)[C@H]2C1` (stereo partly drawn): the “Percent Effect” value turned out to be -12.9%. For `Cc1c[nH]c(CN(C)C(=O)CCn2cnc3ccccc32)n1` the value was -8.611%; for `CC1CCN(CC2CCN(C(=O)c3c[nH]c4ncccc34)CC2)CC1`, -10.12%. Then `COc1ccc(C(C)NC(=O)NCCc2ccc(C)nc2)c(OC)c1` (stereo not drawn), with 8.171%; and `Cc1noc(C2CCN(C(=O)CCc3nccs3)CC2)n1`, with 4.096%; and `Cc1ccc2c(c1)CCC21CCN(CCO)CC1`, with 9.958%. For `Cc1csc(C(C#N)C(=O)NCc2cccnc2)n1` (stereo not drawn) the value was -20.56%; for `Cc1ccc(C)c2c(O)cc(CN[C@H]3CCCCNC3=O)nc12`, -6.417%.

`COCCOc1ncccc1C(=O)N(C)c1ccc(OC)c(OC)c1`: the “Percent Effect” value is -8.68%. As to `CCc1ccc(S(=O)(=O)N2CCCC(c3ncc[nH]3)C2)s1` (stereo not drawn), the “Percent Effect” value is reported as -13.86%. As to `COC[C@@]12CCC[C@@H]1CN(C(=O)COc1ccccc1OC)C2`, the “Percent Effect” value turned out to be 104.3%. Regarding `Cc1ccc(CCNC(=O)NCc2cccc(OC(F)F)c2)cn1`, the “Percent Effect” value stood at -2.718%. For `Cc1nc2ccccc2nc1CN1CCCCC1Cn1cccn1` (stereo not drawn) the value was -6.205%; for `COc1nn(C)c2c1CCCN(S(=O)(=O)c1ccccc1F)C2`, 9.619%. Then `COCc1cnc2n1CCN(C(=O)c1ccc3ccccc3n1)C2C.O=C(O)C(F)(F)F` (stereo not drawn), with -39.11%; and `Cc1noc(-c2ccc(N3CCCC(C(=O)c4nccn4C)C3)nc2)n1` (stereo not drawn), with 20.25%; and `CCc1c(C(=O)O)nnn1-c1cccc(C)c1C`, with 95.29%. Consider `CC(C)c1cc(NC(=O)CN2CCCC2Cn2cccn2)on1` (stereo not drawn), for which the “Percent Effect” value is -0.3726%. Then `Cc1ncc(C(=O)NCCNc2ccncc2)s1`, with 106.3%; and `CCS(=O)(=O)N1CCN(CC(F)(F)F)CC1`, with 6.417%; and `CCn1ncc2c1C(COC)CN(S(=O)(=O)C1CC1)C2` (stereo not drawn), with -7.886%. For `Cc1cc2c(C)cc(O)cc2c(=O)o1` the value was -3.203%; for `Cc1cc(N2CCC(NC(=O)CCc3ccco3)CC2)nc(C)n1`, 7.107%.

For the compound `CCS(=O)(=O)CCSc1ccc(Br)cc1`, the “Percent Effect” value is listed as 61.96%.

On to `CCN1Cc2nc(OC)c(CNC(=O)CCC3CCCC3)cc2C1=O`, for which the “Percent Effect” value is recorded as 102.4%. For `COc1cc(N2CCCC(c3nccn3Cc3cscn3)C2)nc(N)n1` (stereo not drawn) the value was 2.098%.

On to `CC(C)c1nn(C)c(N(C)C)c1CNCc1cccc(CN(C)C)c1.Cl`, for which the “Percent Effect” value is recorded as -0.8074%. Then `CCSc1nc(N)c(NC(=O)c2ccc(OC)c(OC)c2)c(=O)[nH]1`, with -7.588%; and `COCCn1ccnc1CN(Cc1ccccn1)Cc1sccc1C`, with -1.6%; and `CC(C)OCCCNC(=O)CS(=O)(=O)Cc1ccc(C(C)C)cc1`, with 60.49%. Then `CCO[C@@H]1CO[C@@]2(CCCN(C(=O)COc3ccccc3OC)C2)C1`, with -3.938%; and `CCN(CC)C(=O)c1nnc2ccc(N3CCOCC3)cc2n1`, with -10.33%; and `CC1CCCN(C(=O)c2cccc(CS(C)(=O)=O)c2)C1` (stereo not drawn), with -2.941%. Then `CCC(O)c1nc2c([nH]1)CC(C)(C)CNC2=O` (stereo not drawn), with 130.2%; and `Cc1oc(C(=O)O)cc1S(=O)(=O)Nc1cc(Br)ccc1Cl`, with 106.9%. Turning to `CN(C)c1ccc(C(=O)N2CCCC2c2cnn(C)c2)nn1` (stereo not drawn), the “Percent Effect” value amounted to 5.055%.

Take `Cc1nnc(N2CCCC(C(=O)c3cccc(Cl)c3)C2)o1` (stereo not drawn): the “Percent Effect” value is listed as -20.06%. For `CN(C)C(=O)CN1C(=O)CCC12CCN(Cc1cccs1)CC2.O=C(O)C(F)(F)F` the value was 103.6%. Then `COc1ccc(OC)c(CNC(=O)N2CCC(n3cncn3)CC2)c1`, with 67.1%; and `COc1ccc(S(=O)(=O)NCCC(O)c2ccoc2)c(C)c1` (stereo not drawn), with 14.16%. Then `CCCc1nnc(N2CCN(c3cccc(OC)c3)C(=O)C2)o1`, with 11.57%; and `O=C(CCn1ccc2ccccc21)N1CCC(Nc2cccnc2)CC1`, with -9.935%; and `Cc1ccccc1N1CCCN(C(=O)c2nn(C)cc2Cl)CC1`, with 7.51%.

In the case of `CN(Cc1noc(C2CC2)n1)C1CCN(Cc2ccncc2)C1` (stereo not drawn), the “Percent Effect” value was -0.4709%.

For the compound `CCOC(=O)c1coc(N2CCN(Cc3cc(C)cc(C)c3)C(=O)C2)n1`, the “Percent Effect” value worked out at -24.84%. Then `Cc1cc(-c2nnc(SCC(=O)O)n2C(C)c2ccccc2)nn1C` (stereo not drawn), with 4.931%.

As to `Cn1ccnc1CN1CCN(Cc2ccccc2C#N)CC1`, the “Percent Effect” value was 1.879%. With `Cc1nccn1C1CCCN(C(=O)CCc2nc(C(C)C)no2)C1` (stereo not drawn), the “Percent Effect” value is 10.57%. For `CSCC1CCN(c2nc(N)ncc2C)CC1` the value was -31.92%. Then `Cc1noc(CCCC(=O)NC(C)c2cccnc2)n1` (stereo not drawn), with -10.11%; and `CCn1cnnc1CNC(=O)N1CCOC(c2ccc(Cl)cc2)C1` (stereo not drawn), with -28.88%. For `CCN(CC)Cc1ccc(C(=O)NC2CCc3ccccc32)o1` (stereo not drawn) the value was -6.624%; for `Cc1c(Cl)cc(C(=O)NCCc2ncnn2C)cc1Cl`, -11.54%.

Turning to `O[C@@H]1CN(CC2CC2)CC[C@H]1N1CCN(c2ccccc2F)CC1`, the “Percent Effect” value is 4.313%. For `Cc1nc(C)n(CC2CCCN2c2ncnc3ccsc23)n1` (stereo not drawn) the value was 106.3%; for `O=C(C1CCOCC1)N1C[C@@H]2CN(Cc3ccsc3)CCO[C@@H]2C1.O=C(O)C(F)(F)F`, 4.767%. Regarding `Cc1ccc(OCCNC(=O)C2CCOCC2)c(C)c1`, the “Percent Effect” value is -7.551%.

Regarding `Cc1nc([C@H]2C[C@@H]3CCN(Cc4scnc4C)C[C@H]3O2)no1.O=C(O)C(F)(F)F`, the “Percent Effect” value is reported as -18.74%.

`CCc1cnc(C)nc1NCCN1CCOCC1`: the “Percent Effect” value amounted to -2.451%. As for `Cc1ncc2c(n1)CN(c1ncnc3[nH]ccc13)CC2`, the “Percent Effect” value worked out at 103%. For `Cc1cc(C)cc(C(=O)NCc2ncnn2C)c1` the value was -13.46%; for `O=C(CCc1ccccn1)N1CCc2cc(Cl)cc(Cl)c2C1`, -9.614%; for `CN1CC[C@]2(CN(Cc3nccs3)C[C@H]2c2ccccc2)C1=O.O=C(O)C(F)(F)F`, -12.3%. Consider `N#Cc1ccccc1N1CCCN(CC(=O)Nc2ccccc2Cl)CC1`, for which the “Percent Effect” value is 11.85%. Consider `O=C(O)C(F)(F)F.O=C(O)C(F)(F)F.c1ccc(CN2CCC3(CC2)CN(c2ccccn2)CCO3)nc1`, for which the “Percent Effect” value is reported as 2.249%. Then `CCCNC(=O)c1sc(Nc2ccc(Cl)cn2)nc1C`, with 11.67%; and `Cn1cc(CN2CCOC3(CCCN(C(=O)c4ccco4)C3)C2)cn1.O=C(O)C(F)(F)F` (stereo not drawn), with -10.52%; and `CC(C)(C)c1nc(CN2CCC(c3nc4cc(Cl)ccc4o3)CC2)no1`, with -20.96%. For `O=C(N1CCOCC1)N1CCc2ncnc(NC3CCC3)c2CC1.O=C(O)C(F)(F)F` the value was 91.29%.

With `Cc1c(CN2CCCC(C(=O)CCc3ccccc3)C2)cc(C#N)n1C` (stereo not drawn), the “Percent Effect” value was 16.56%. Then `O=C(CNCC1CCCN1c1cccnn1)NCCc1cccs1` (stereo not drawn), with 4.052%. For `Cc1csc2c(C3CCCN(C(=O)CCCn4cncn4)C3)nc(C)n12` (stereo not drawn) the value was 105.3%; for `O=C(Nc1ccccc1)c1ccc(NCc2nccs2)nn1`, 3.378%; for `OCC1(O)CCCN(Cc2noc(-c3ccccc3)n2)CC1` (stereo not drawn), 104.1%.

On to `c1cc(-c2c[nH]c([C@@H]3COCCN3CC3CC3)n2)ccn1`, for which the “Percent Effect” value is reported as -6.01%. `CCCS(=O)(=O)N1CCCC(c2nc(-c3ccccc3)c[nH]2)C1` (stereo not drawn): the “Percent Effect” value is 7.84%. Then `CC(O)(CNC(=O)c1cccnc1-n1cccn1)c1ccsc1` (stereo not drawn), with 107.4%; and `Cc1nnc(SCCNC(=O)Cn2cnc3ccccc3c2=O)s1`, with -10.12%; and `CC1CCCCN1S(=O)(=O)NCc1cccnc1OC1CCCC1` (stereo not drawn), with 2.179%. Then `CCN1C(=O)C[C@@H]2[C@@H]1CCN2S(=O)(=O)c1cccc(C)c1`, with -32.48%; and `Cc1cnn(C2CCCN(C(=O)Cc3cn4ccccc4n3)C2)c1` (stereo not drawn), with 14.59%; and `O=C(Nc1ccc(F)cc1F)N(CCC(F)(F)F)C[C@H](O)CO`, with -18.87%. With `Cl.Fc1ccccc1Cn1c(C2CCNCC2)cc2cccnc21`, the “Percent Effect” value is 115.9%. For `CCOc1ccccc1C(=O)N1CCCC(c2nccn2CCOC)C1` (stereo not drawn), the “Percent Effect” value was -0.2171%.

Turning to `Cc1cc(C)c2c(N(C)CC3COCCO3)ncnc2n1` (stereo not drawn), the “Percent Effect” value amounted to -3.038%. As to `Cc1nnc(CN2CCC3(CCC(=O)N(C4CC4)C3)CC2)o1`, the “Percent Effect” value was 3.003%. As to `Cn1ccc(C(=O)N2CCC(Cc3cccc4ncccc34)CC2)n1`, the “Percent Effect” value was 112%. Then `CC(C)N1CCCC2(CCN(Cc3noc(C4CCCC4)n3)C2)C1=O` (stereo not drawn), with 17.18%; and `O=C(CN1CCN(c2ccc3nncn3n2)CC1)NC1CCCC1`, with 0.9347%. Then `CN(CC(N)=O)Cc1c(Cl)ccc2cccnc12`, with 1.669%; and `Cc1cc(C)n(CC2CCCN2C(=O)c2ccc(N(C)C)nn2)n1` (stereo not drawn), with 107%; and `CCCC(=O)NCc1ccc(N2CCCCC2)cc1`, with -2.635%. For `Cc1nc(CN(C)C2CCN(Cc3ccc4c(c3)CCC4)C2)no1` (stereo not drawn) the value was 94.75%; for `CN1CCOC(CNCc2coc(-c3ccccc3Cl)n2)C1` (stereo not drawn), 105.3%; for `Oc1cccc(CNCC2CCCO2)c1` (stereo not drawn), 10.1%. Consider `CC(O)c1cn(C2CCN(C(=O)C3(C)CCN(C)CC3)CC2)nn1` (stereo not drawn), for which the “Percent Effect” value is reported as 3.786%. Then `O=C(O)c1ccnc(SCc2ccccc2)c1`, with 93.4%.

Regarding `CCCN(CCOC)c1nc(C)nc2sccc12`, the “Percent Effect” value came to -21.15%. Then `Cc1nn(C)c(C)c1CN1CCCC(c2ccc(C(=O)O)cc2)C1` (stereo not drawn), with 16.04%; and `Cc1nc[nH]c1C(=O)N1CCC2(CN(C)C(=O)O2)C1` (stereo not drawn), with -7.833%.

Turning to `CC(C)c1nc2n(n1)CC(NCc1nnc(C(C)C)o1)CC2` (stereo not drawn), the “Percent Effect” value is 2.327%. Then `Cc1ccc(C(=O)NC2CCN(C(=O)NCc3ccccn3)CC2)o1`, with 118.1%. For the compound `Cc1cccc(-c2cccc(CC3(C(=O)O)CCOCC3)c2)c1`, the “Percent Effect” value was found to be 103%.

On to `COCCN(C)C[C@@H]1CN(C(=O)c2ccc3c(c2)OCO3)C[C@@H]1CO`, for which the “Percent Effect” value came to 100.3%. Then `NC(=O)NCC(=O)N1CCC2(CC1)c1ccccc1CC2O` (stereo not drawn), with -7.297%; and `c1csc(CNCC2COCc3c(-c4ccsc4)nnn3C2)n1` (stereo not drawn), with -12.98%; and `Cc1[nH]c2ccccc2c1CCNc1ncnc2c1CCNCC2`, with -9.659%. Then `Cn1cc(CNCC2(N3CCCCC3)Cc3ccccc3C2)cn1`, with -0.5934%.

Source of the values: ChEMBL document CHEMBL3988442, “University of Dundee, Small-Polar-MMV Screening Library” (2021).
